This is part of a sample that, as a whole, favours compounds with a hit. Of some 79,000 tested, about 15% had one in any assay. Unmarked numbers belong to inactive results. Calls of active or inactive are those of the source. Rule as the data show it: active = growth inhibition above about 70%; inactive = the rest.
Experiment: NCI Yeast Anticancer Drug Screen. Data for the bub3 strain (AID 167)
Details: S. cerevisiae bub3 mutant strain, at 50.0 µM, hits give high values
Outline: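 Inhibition values come from growth of compound-treated mutant yeast normalised to vehicle-treated controls.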

Row | SMILES | growth inhibition
1 | Nc1nc2c(ccc3ccccc32)s1 | 56.9%
2 | O=C(O)CCCCC1CCCCC1.[Cu+2] | 6.2%
3 | O=Cc1ccc(O)c2ccccc12 | 48%
4 | CC(=Nc1ccc(N(C)C)cc1)c1ccccc1 | 71.7% (active)
5 | C/C(Cl)=N\OC(=O)Nc1ccc(C)cc1 | 74% (active)
6 | COC(=O)C1CCC(c2ccccc2)CC1C(=O)OC (stereo not given) | 71.2% (active)
7 | CCCCNC(=S)NC1C2CC3CC(C2)CC1C3 (stereo not given) | 90.4% (active)
8 | CCN(CC)CCOC(=O)CCN1CC2CCC(CC2)C1 | -32.8%
9 | CCOc1ccc(-c2nc3ccc(-c4nc5ccc(N6CCN(C)CC6)cc5[nH]4)cc3[nH]2)cc1 | 89.1% (active)
10 | NC(CCC(=O)NC(CS(=O)(=O)O)C(=O)O)C(=O)O (stereo not given) | 13.4%
11 | CSc1cc(C(=O)O)nc(N)n1 | -17.1%
12 | CCN(CC)CCCNc1c(O)cc(C)c2sc3ccccc3c(=O)c12 | 98.4% (active)
13 | C=C1C(=O)OC2C1CC1OC2C(C)CCC/C(C)=C\CCC1(C)O (stereo not given) | 92.4% (active)
14 | O=C1C=CC2=Nc3ccccc3CCC2=C1 | 98.8% (active)
15 | CC(C)CC(CC(C)C)OP(=O)(O)OC(CC(C)C)CC(C)C | 70.5% (active)
16 | O=C(O)c1ccccc1Cc1ccc2c(c1)Cc1ccccc1-2 | 50.4%
17 | Nc1c(F)cccc1F | -1.15%
18 | COc1cc(OC)c(SSCCCCS(=O)O)c(OC)c1 | -26.2%
19 | S=C1Nc2cnc3ccccc3c2SC1c1ccccc1 (stereo not given) | 90.8% (active)
20 | CC(C)CCCC(C)[C@H]1CCC(C2C[C@@H](O)[C@@H]3CC(O)[C@@H](O)C[C@]3(CO)C2=O)[C@]1(C)CCO (stereo not given in full) | 91.6% (active)

Row | SMILES | growth inhibition
21 | CN(C)CC(CN(C)C)C(=O)c1ccc(Oc2ccc(Cl)c(Cl)c2)cc1 | 94.8% (active)
22 | CN1c2ccccc2C(C)(C)C12C=Cc1cc(O)ccc1O2 (stereo not given) | 52.4%
23 | CC(C)Cc1ncc(CC(C)C)n(O)c1=O | 89.5% (active)
24 | Nc1ccc(SSc2ccc(N)cc2)cc1 | 95.3% (active)
25 | N#CCC1CC(=O)c2[nH]c3ccccc3c2C1 (stereo not given) | -15.9%
26 | O=C1c2ccccc2C(=O)c2sccc21 | 90.5% (active)
27 | CC/C(=C(\CC)c1ccc(O)c(CN(C)C)c1)c1ccc(OC)cc1 | 94.8% (active)
28 | O=S(=O)(O)N=Nc1ccc(O)cc1 | 92.8% (active)
29 | O=C1CCSC(=S)N1c1ccc(N=Nc2ccccc2)cc1 | 93.5% (active)
30 | CC(C)C(=O)NNc1ccccc1 | 70.4% (active)
31 | O=C(CBr)c1ccc2cc(Br)c3ccccc3c2c1 | 41.1%
32 | O=C1c2cc3c(cc2CC1Br)CCC3 (stereo not given) | 89.5% (active)
33 | O=C1NC(=O)N(c2ccc(Cl)c(Cl)c2)C1=O | 44.5%
34 | C[n+]1c(-c2cccc(OCCOCCOc3cccc(-c4c5cc(N)ccc5c5ccc(N)cc5[n+]4C)c3)c2)c2cc(N)ccc2c2ccc(N)cc21 | 78.8% (active)
35 | N#CC(C#N)C(C#N)c1ccc(Cl)c(Cl)c1 (stereo not given) | 99.7% (active)
36 | CCCCCCCCCCCCOC(=O)C[n+]1cccc(C(=O)Nc2ccc(Cl)cc2)c1 | 98.8% (active)
37 | CCC(=O)c1ccc2ccc3ccccc3c2c1 | 68.8%
38 | Cc1ccc(S(=O)(=O)NC(=O)CC2CCCCC2)cc1 | 79% (active)
39 | c1ccc(N/N=C(/CC/C(=N\Nc2ccccc2)c2ccccc2)c2ccccc2)cc1 | 95.9% (active)
40 | Cc1c(N)cc(I)cc1[N+](=O)[O-] | 56.8%

Experiment: NCI Yeast Anticancer Drug Screen. Data for the mlh1 rad18 strain (AID 175)
Details: S. cerevisiae mlh1 rad18 strain growth inhibition; at 5.0 µM (retest, dose inferred, filed as 0.5); hits give high values
Outline: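 Growth inhibition of the yeast strain was measured after compound exposure and expressed relative to vehicle-treated controls. The strain carries defined defects in DNA damage repair.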

Row | SMILES | growth inhibition
41 | Nc1nc2c(ccc3ccccc32)s1 | 1%
42 | O=C(O)CCCCC1CCCCC1.[Cu+2] | 19%
43 | O=Cc1ccc(O)c2ccccc12 | -5%
44 | CC(=Nc1ccc(N(C)C)cc1)c1ccccc1 | -15%
45 | C/C(Cl)=N\OC(=O)Nc1ccc(C)cc1 | -3%
46 | COC(=O)C1CCC(c2ccccc2)CC1C(=O)OC (stereo not given) | -3%
47 | CCCCNC(=S)NC1C2CC3CC(C2)CC1C3 (stereo not given) | -13%
48 | CCN(CC)CCOC(=O)CCN1CC2CCC(CC2)C1 | 18%
49 | CCOc1ccc(-c2nc3ccc(-c4nc5ccc(N6CCN(C)CC6)cc5[nH]4)cc3[nH]2)cc1 | 57%
50 | NC(CCC(=O)NC(CS(=O)(=O)O)C(=O)O)C(=O)O (stereo not given) | -3%
51 | CSc1cc(C(=O)O)nc(N)n1 | 4%
52 | CCN(CC)CCCNc1c(O)cc(C)c2sc3ccccc3c(=O)c12 | 6%
53 | C=C1C(=O)OC2C1CC1OC2C(C)CCC/C(C)=C\CCC1(C)O (stereo not given) | 1%
54 | O=C1C=CC2=Nc3ccccc3CCC2=C1 | -115%
55 | CC(C)CC(CC(C)C)OP(=O)(O)OC(CC(C)C)CC(C)C | 9%
56 | O=C(O)c1ccccc1Cc1ccc2c(c1)Cc1ccccc1-2 | 14%
57 | Nc1c(F)cccc1F | 0%
58 | COc1cc(OC)c(SSCCCCS(=O)O)c(OC)c1 | 1%
59 | S=C1Nc2cnc3ccccc3c2SC1c1ccccc1 (stereo not given) | 4%
60 | CC(C)CCCC(C)[C@H]1CCC(C2C[C@@H](O)[C@@H]3CC(O)[C@@H](O)C[C@]3(CO)C2=O)[C@]1(C)CCO (stereo not given in full) | -10%

Row | SMILES | growth inhibition
61 | CN(C)CC(CN(C)C)C(=O)c1ccc(Oc2ccc(Cl)c(Cl)c2)cc1 | 21%
62 | CN1c2ccccc2C(C)(C)C12C=Cc1cc(O)ccc1O2 (stereo not given) | -15%
63 | CC(C)Cc1ncc(CC(C)C)n(O)c1=O | 61%
64 | Nc1ccc(SSc2ccc(N)cc2)cc1 | -1%
65 | N#CCC1CC(=O)c2[nH]c3ccccc3c2C1 (stereo not given) | -123%
66 | O=C1c2ccccc2C(=O)c2sccc21 | -75%
67 | CC/C(=C(\CC)c1ccc(O)c(CN(C)C)c1)c1ccc(OC)cc1 | 3%
68 | O=S(=O)(O)N=Nc1ccc(O)cc1 | 37%
69 | O=C1CCSC(=S)N1c1ccc(N=Nc2ccccc2)cc1 | 18%
70 | CC(C)C(=O)NNc1ccccc1 | 39%
71 | O=C(CBr)c1ccc2cc(Br)c3ccccc3c2c1 | 83% (active)
72 | O=C1c2cc3c(cc2CC1Br)CCC3 (stereo not given) | 99% (active)
73 | O=C1NC(=O)N(c2ccc(Cl)c(Cl)c2)C1=O | -4%
74 | C[n+]1c(-c2cccc(OCCOCCOc3cccc(-c4c5cc(N)ccc5c5ccc(N)cc5[n+]4C)c3)c2)c2cc(N)ccc2c2ccc(N)cc21 | 35%
75 | N#CC(C#N)C(C#N)c1ccc(Cl)c(Cl)c1 (stereo not given) | 70% (active)
76 | CCCCCCCCCCCCOC(=O)C[n+]1cccc(C(=O)Nc2ccc(Cl)cc2)c1 | 88% (active)
77 | CCC(=O)c1ccc2ccc3ccccc3c2c1 | 5%
78 | Cc1ccc(S(=O)(=O)NC(=O)CC2CCCCC2)cc1 | 22%
79 | c1ccc(N/N=C(/CC/C(=N\Nc2ccccc2)c2ccccc2)c2ccccc2)cc1 | 18%
80 | Cc1c(N)cc(I)cc1[N+](=O)[O-] | -5%
